Source: PubChem BioAssay (NCATS)
Results filed as inconclusive are left out. Where a call stands in place of a potency, no number is given. The source made the active and inactive calls. Calls come from the whole dose curve; as a rule, active = well fitted cell-killing curve with a large enough effect; inconclusive = small, poorly fitted or top-dose-only effect; inactive = flat fitted curve, though single readings scatter.

assay: Cell Viability - LYMP2-002 (AID 977); settings: LYMP2-002 lymphoblastoid cell viability, qHTS; series mostly up to 92.2 µM;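 note: compound exposure lasted 24 h at 37 °C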
Procedure, shortened: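 Cytotoxicity is scored as concentration-dependent loss of cellular ATP in a human lymphoblastoid line after 24 hr compound treatment at 37 C. AC50 is obtained by modelling concentration-response data with the Hill equation.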

| Structure (SMILES) | Potency |
| --- | --- |
| CCCCCCc1ccc(-c2ccc(C#N)cc2)cc1 | inactive |
| Nc1cnn([C@@H]2O[C@H](CO)[C@@H](O)[C@H]2O)c(=O)n1 | inactive |
| CCCCCCCCOc1ccc(C(=O)O)cc1 | inactive |
| Oc1c(Cl)cc(Cl)c(Cl)c1Cl | inactive |
| CC(C)OCC1CO1 (stereo unspecified) | inactive |
| C/C(Cl)=C/CCl | inactive |
| CCCCNCC | inactive |
| O=c1[nH]ncc2ccccc12 | inactive |
| c1ccc(COCc2ccccc2)cc1 | inactive |
| O=[N+]([O-])c1cccc(I)c1 | inactive |
| c1ccc2c(c1)ccc1ccccc12 | inactive |
| Nc1ccc(N=Nc2ccccc2)c(N)c1 | inactive |
| Cc1ccc(C(=O)O)cc1[N+](=O)[O-] | inactive |
| COc1ccc([N+](=O)[O-])cc1N | inactive |
| OCC(CO)(CBr)CBr | inactive |
| Nc1cc(C(=O)O)c(O)c(S(=O)(=O)O)c1 | inactive |
| Oc1ccc2c(c1)OCO2 | inactive |
| c1ccncc1 | inactive |
| CC(=O)OC1CC(C)OC(C)O1 (stereo unspecified) | inactive |

| Structure (SMILES) | Potency |
| --- | --- |
| O=C(OCc1ccccc1)c1ccccc1O | inactive |
| CCN(CC)c1ccc2c(C)cc(=O)oc2c1 | inactive |
| c1c[nH]cn1 | inactive |
| c1ccc(SCCSc2ccccc2)cc1 | inactive |
| O=C(O)/C=C/c1ccc(/C=C/C(=O)O)cc1 | inactive |
| CCCCOC(=O)COc1ccc(Cl)cc1Cl | inactive |
| CC(=O)OC(C(=O)c1ccccc1)c1ccccc1 (stereo unspecified) | inactive |
| CCCCCCN | inactive |
| CC(=O)Nc1cccc(C)c1 | inactive |
| CCC(Cl)CC(Cl)C(Cl)C(Cl)C(Cl)C(C)Cl (stereo unspecified) | inactive |
| COc1ccc(C)cc1N | inactive |
| CCc1ccc(C(c2ccc(CC)cc2)C(Cl)Cl)cc1 | inactive |
| C[C@@H]1CC2(OC(O)[C@]3(C)O[C@H]23)O[C@H]2C[C@@]3(C)[C@@H]4CC[C@H]5C(C)(C)C(O[C@@H]6OC[C@@H](O)[C@H](O)[C@H]6O)CC[C@@]56C[C@@]46CC[C@]3(C)[C@@H]12 (stereo partly specified) | inactive |
| O=[N+]([O-])c1ccccc1Nc1ccccc1 | inactive |
| C=CC1CO1 (stereo unspecified) | inactive |
| COc1cc(-c2ccc(N=C=O)c(OC)c2)ccc1N=C=O | inactive |
| CCOC(=O)C1OC1c1ccccc1 (stereo unspecified) | inactive |
| COc1ccc(C(=O)Nc2ccccc2)cc1[N+](=O)[O-] | inactive |

assay: Cell Viability - LYMP2-006 (AID 978); settings: LYMP2-006 lymphoblastoid cell viability, qHTS; series mostly up to 92.2 µM; note: nearly all actives have a fitted effect of over 60% in size; note: potency is the fitted concentration of half-maximal effect
Procedure, shortened: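 Potency values are Hill-fit AC50s for decreases in intracellular ATP (CellTiter-Glo luminescence). LYMP2-006 lymphoblastoid cells, 2500 per well, were exposed to compound in complete culture medium for 24 hr at 37 C.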

| Structure (SMILES) | Potency |
| --- | --- |
| CCCCCCc1ccc(-c2ccc(C#N)cc2)cc1 | inactive |
| Nc1cnn([C@@H]2O[C@H](CO)[C@@H](O)[C@H]2O)c(=O)n1 | inactive |
| CCCCCCCCOc1ccc(C(=O)O)cc1 | inactive |
| Oc1c(Cl)cc(Cl)c(Cl)c1Cl | inactive |
| CC(C)OCC1CO1 (stereo unspecified) | inactive |
| C/C(Cl)=C/CCl | inactive |
| CCCCNCC | inactive |
| O=c1[nH]ncc2ccccc12 | inactive |
| c1ccc(COCc2ccccc2)cc1 | inactive |
| O=[N+]([O-])c1cccc(I)c1 | inactive |
| Nc1ccc2c(c1)C(=O)c1ccccc1C2=O | inactive |
| c1ccc2c(c1)ccc1ccccc12 | inactive |
| Nc1ccc(N=Nc2ccccc2)c(N)c1 | inactive |
| Cc1ccc(C(=O)O)cc1[N+](=O)[O-] | inactive |
| COc1ccc([N+](=O)[O-])cc1N | inactive |
| OCC(CO)(CBr)CBr | inactive |
| Nc1cc(C(=O)O)c(O)c(S(=O)(=O)O)c1 | inactive |
| Oc1ccc2c(c1)OCO2 | inactive |
| c1ccncc1 | inactive |

| Structure (SMILES) | Potency |
| --- | --- |
| CC(=O)OC1CC(C)OC(C)O1 (stereo unspecified) | inactive |
| O=C(OCc1ccccc1)c1ccccc1O | inactive |
| C/C=C/C=C/C=O | 39.8 µM (active) |
| CCN(CC)c1ccc2c(C)cc(=O)oc2c1 | inactive |
| c1c[nH]cn1 | inactive |
| c1ccc(SCCSc2ccccc2)cc1 | inactive |
| O=C(O)/C=C/c1ccc(/C=C/C(=O)O)cc1 | inactive |
| CCCCOC(=O)COc1ccc(Cl)cc1Cl | inactive |
| CC(=O)OC(C(=O)c1ccccc1)c1ccccc1 (stereo unspecified) | inactive |
| CCCCCCN | inactive |
| CC(=O)Nc1cccc(C)c1 | inactive |
| CCC(Cl)CC(Cl)C(Cl)C(Cl)C(Cl)C(C)Cl (stereo unspecified) | inactive |
| COc1ccc(C)cc1N | inactive |
| CCc1ccc(C(c2ccc(CC)cc2)C(Cl)Cl)cc1 | inactive |
| O=[N+]([O-])c1ccccc1Nc1ccccc1 | inactive |
| C=CC1CO1 (stereo unspecified) | inactive |
| COc1cc(-c2ccc(N=C=O)c(OC)c2)ccc1N=C=O | inactive |
| CCOC(=O)C1OC1c1ccccc1 (stereo unspecified) | inactive |
| COc1ccc(C(=O)Nc2ccccc2)cc1[N+](=O)[O-] | inactive |

assay: Cell Viability - LYMP2-007 (AID 979); settings: LYMP2-007 lymphoblastoid cell viability; series mostly up to 92.2 µM;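 note: cells exposed to compound for 24 h before reading; nearly all actives have a fitted effect of over 60% in size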
Procedure, shortened: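 Human lymphoblastoid LYMP2-007 cells (2500/well) preincubated 5 h at 37 C, then treated 24 h at 37 C in complete medium. Viability by CellTiter-Glo ATP luminescence after 30 min at room temperature; AC50 from Hill fits.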

| Structure (SMILES) | Potency |
| --- | --- |
| Nc1cnn([C@@H]2O[C@H](CO)[C@@H](O)[C@H]2O)c(=O)n1 | inactive |
| CCCCCCCCOc1ccc(C(=O)O)cc1 | inactive |
| Oc1c(Cl)cc(Cl)c(Cl)c1Cl | inactive |
| CC(C)OCC1CO1 (stereo unspecified) | inactive |
| C/C(Cl)=C/CCl | inactive |
| CCCCNCC | inactive |
| O=c1[nH]ncc2ccccc12 | inactive |
| c1ccc(COCc2ccccc2)cc1 | inactive |
| c1ccc2c(c1)ccc1ccccc12 | inactive |
| Nc1ccc(N=Nc2ccccc2)c(N)c1 | inactive |
| COc1ccc([N+](=O)[O-])cc1N | inactive |
| Nc1cc(C(=O)O)c(O)c(S(=O)(=O)O)c1 | inactive |
| c1ccncc1 | inactive |
| CC(=O)OC1CC(C)OC(C)O1 (stereo unspecified) | inactive |
| CCN(CC)c1ccc2c(C)cc(=O)oc2c1 | inactive |
| c1c[nH]cn1 | inactive |
| c1ccc(SCCSc2ccccc2)cc1 | inactive |
| O=C(O)/C=C/c1ccc(/C=C/C(=O)O)cc1 | inactive |
| CCCCOC(=O)COc1ccc(Cl)cc1Cl | inactive |
| CC(=O)OC(C(=O)c1ccccc1)c1ccccc1 (stereo unspecified) | inactive |
| CCCCCCN | inactive |
| CCC(Cl)CC(Cl)C(Cl)C(Cl)C(Cl)C(C)Cl (stereo unspecified) | inactive |
| COc1ccc(C)cc1N | inactive |
| C[C@@H]1CC2(OC(O)[C@]3(C)O[C@H]23)O[C@H]2C[C@@]3(C)[C@@H]4CC[C@H]5C(C)(C)C(O[C@@H]6OC[C@@H](O)[C@H](O)[C@H]6O)CC[C@@]56C[C@@]46CC[C@]3(C)[C@@H]12 (stereo partly specified) | inactive |
| O=[N+]([O-])c1ccccc1Nc1ccccc1 | inactive |
| C=CC1CO1 (stereo unspecified) | inactive |
